From PubChem BioAssay (NCATS)
Inconclusive results are not listed. Unmarked numbers belong to inactive results. Active and inactive are the calls of the source. Calls come from the whole dose curve; as a rule, active = well fitted inhibition curve with a large enough effect; inconclusive = small, poorly fitted or top-dose-only effect; inactive = flat fitted curve, though single readings scatter.

molecular target: Calcium and integrin-binding protein 1 (Homo sapiens) (UniProt Q99828); assay: Primary qHTS for Identification of Calcium Integrin Binding Protein 1 (CIB1) Competitor (AID 1508620); details: CIB1-GST / FITC-alphaIIb peptide fluorescence polarization; series mostly up to 114 µM; activity change, negative = inhibition: at the top concentration; note: top concentration of the series differs between compounds
How it was run: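 Fluorescence polarization competition: GST-tagged CIB1 (1 uM final) preincubated with compound 15 min at room temperature, then FITC-labelled alphaIIb peptide (100 nM final) added. After 15 min at room temperature, polarization read at Ex 480/Em 540.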
% is set by controls: 0 for no effect and ±100 for the full control effect.

Calcium and integrin-binding protein 1 (Homo sapiens), sequence (Q99828 whole entry, looked up): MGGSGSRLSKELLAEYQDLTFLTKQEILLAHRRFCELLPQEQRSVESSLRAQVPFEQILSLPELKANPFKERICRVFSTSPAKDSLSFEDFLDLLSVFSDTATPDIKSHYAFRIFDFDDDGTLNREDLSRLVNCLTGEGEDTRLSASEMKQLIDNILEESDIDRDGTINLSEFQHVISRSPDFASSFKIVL

SMILES | activity change, negative = inhibition | outcome
S=P(c1ccccc1)(c1ccccc1)c1cnc2ccccn12 | -0.179% | –
CCOc1ccc(CCNC(=O)c2cc3ccccc3n2Cc2cccc(C)n2)cc1OCC | 3.2% | –
N#Cc1ccc(NC(=O)Nc2nnc(-c3ccncc3)s2)cc1C(F)(F)F | 5.87% | –
Cn1cc(Br)c(C2N=C(Nc3nc4ccccc4o3)NC3=C2C(=O)CCC3)n1 (centres undefined) | -18.2% | –
CCOc1ccc(CCNC(=O)c2cc3cnccc3n2Cc2cccc(C)n2)cc1OCC | -4.17% | –
Cc1cc(-c2nnc3n2CCCCC3)c(C)n1-c1cccnc1 | -1.28% | –
CCOc1ccc(CCNC(=O)c2cc3ccncc3n2Cc2cccc(C)n2)cc1OCC | 0.567% | –
CCOc1ccc(CCNC(=O)c2ccc(Oc3ccccc3)cc2)cc1OCC | 0.211% | –
Cc1cc(C)c(OP(=O)(OCc2c(-c3ccccc3)no[n+]2[O-])Oc2c(C)cc(C)cc2C)c(C)c1 | -0.176% | –
Cc1cccc(C)c1OP(=O)(OCc1c(-c2ccccc2)no[n+]1[O-])Oc1c(C)cccc1C | -2.01% | –
CCOc1ccc(CCNC(=O)c2cc3ccccc3n2Cc2cccc(C)c2)cc1OCC | -1.3% | –
CCOc1ccc(CCNC(=O)c2cc3ncccc3n2Cc2cccc(C)n2)cc1OCC | -7.42% | –
S=P(c1ccccc1)(c1ccccc1)c1c[nH]c2ccccc12 | -1.68% | –
CCOc1ccc(CCNC(=O)c2cc3cccnc3n2Cc2cccc(C)n2)cc1OCC | 3.07% | –
S=P(c1ccccc1)(c1ccccc1)c1c[n+](Cc2ccccc2)c2ccccn12 | 2.55% | –
Cc1c(P(=S)(c2ccccc2)c2ccccc2)[n+]2ccccc2n1C | – | inactive
CCOc1ccc(CCNC(=O)c2cc3sccc3n2Cc2ccc(F)cc2F)cc1OCC | 1.8% | –
Cn1cc(Cl)c(C2N=C(Nc3nc4ccccc4o3)NC3=C2C(=O)CCC3)n1 (centres undefined) | -18.4% | –
CCOc1ccc(CCNC(=O)c2cc3sccc3n2CCN(C)C)cc1OCC | -3.54% | –
CC(=O)Nc1ncc(S(=O)(=O)N2CCOCC2)s1 | -2.24% | –

SMILES | activity change, negative = inhibition | outcome
Cc1cc(-c2nnc3n2CCCCC3)c(C)n1-c1ccc(C(C)(C)C)cc1 | 2.97% | –
CN1CC[C@@]2(C)c3cc(O)ccc3N(C)C2O1 (some centres undefined) | -5.62% | –
CCOc1ccc(CCNC(=O)c2cc3ccccc3n2CCN2CCOCC2)cc1OCC | 0.329% | –
CCOc1ccc(CCNC(=O)c2ccccc2)cc1OCC | -3.67% | –
O=S(=O)(Nc1ccc(-c2ccccc2)cc1)c1ccc(NCc2cccc(Cl)c2O)cc1 | -1.82% | –
COC(=O)c1nc(-c2cccc3ccccc23)oc1OC | 2.53% | –
CCOC(=O)C1CCN(C(=O)C2(NC(=O)Nc3ccccc3Cl)CCCC2)CC1 | 3.2% [at 57.7 µM] | –
O=C(Nc1ncc(Cc2ccc(C(F)(F)F)cc2)s1)c1cnc(-c2ccccc2)o1 | -5.08% | –
S=P(c1ccccc1)(c1ccccc1)c1c(-c2ccccc2)[nH]c2ccccc12 | -1.4% | –
CCOc1ccc(CCNC(=O)c2ccc(C(=O)c3ccccc3)cc2)cc1OCC | 0.0498% | –
Cc1nc2ccccn2c1P(=S)(c1ccccc1)c1ccccc1 | 0.334% | –
Oc1cccc2cc(N3CCNCC3)cnc12 | -9.6% | –
Cc1cccc(-n2cnc3cc(C(=O)N4CCCC(C)C4)ccc32)c1 (centres undefined) | -2.29% | –
CCc1nn2c(=O)c(F)c(N3CCNCC3)nc2s1 | -1.11% | –
CN1CCN(c2cnc3c(O)ccc(C(=O)O)c3c2)CC1 | -5.74% | –
C[n+]1cc(P(=S)(c2ccccc2)c2ccccc2)n2ccccc21 | -2.37% | –
CCc1nn2c(=O)c(C)c(N3CCNCC3)nc2s1 | -4.71% | –
Cc1[nH]c2ccccc2c1P(=S)(c1ccccc1)c1ccccc1 | -3.73% | –
N#Cc1nc(-c2cccc3ccccc23)oc1NCc1ccccc1 | 3.92% | –
